Test results published in PubChem BioAssay (Tox21).
Results filed as inconclusive are left out. Active and inactive are the calls of the source. Unless noted, calls come from the whole dose curve; as a rule, active = well fitted curve in the direction sought with a large enough effect in the repeat runs; inconclusive = weak or mixed curves; inactive = no such curve, though single readings can be large; an effect the other way counts as inactive or inconclusive.

Experiments:
[1] = qHTS assay for small molecules that induce genotoxicity in human embryonic kidney cells expressing luciferase-tagged ATAD5 (AID 651632); note: nearly all actives have a fitted effect of over 15% in size
In short: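 Quantitative HTS in HEK293T expressing luciferase-tagged ATAD5, whose levels rise upon DNA damage. Exposure ran 16 hr at 37C and 5% CO2, with luminescence read 30 min after Amplite addition at room temperature.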

[2] = qHTS assay for small molecule agonists of the p53 signaling pathway - cell viability (AID 651633; calls by dose curve;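 note: p53RE-bla HCT reporter cells with a stable beta-lactamase p53 reporter; series mostly up to about 83 µM; nearly all actives have a fitted effect of over 30% in size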)
In short: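 p53RE-bla cells, seeded at 4,000 per well and rested 5 h at 37 C/5% CO2, received compounds in DMSO for 16 h at 37 C. CellTiter-Glo was then added, and luminescence was read after 30 min at room temperature to gauge cytotoxicity.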

[3] = qHTS assay for small molecules that induce genotoxicity in human embryonic kidney cells expressing luciferase-tagged ATAD5 - cell viability (AID 651634; calls by dose curve; note: nearly all actives have a fitted effect of over 25% in size)
In short: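 After 15.5 hr incubation with compound at 37C, 5% CO2, HEK293T ATAD5-luciferase cells received CellTiter-Fluor reagent; fluorescence intensity was quantified following 30 min at 37C.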

[4] = qHTS assay for small molecule disruptors of the mitochondrial membrane potential - cell viability (AID 720634; calls by dose curve;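 note: human HepG2 liver cancer cells; series mostly up to about 83 µM; nearly all actives have a fitted effect of over 20% in size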)
In short: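 ATP-based luminescent viability readout (CellTiter-Glo, 30 min, room temperature) in HepG2 cells multiplexed with the m-MPI membrane potential dye; compound exposure lasted 1 hr at 37 C.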

[5] = qHTS assay to test for compound auto fluorescence at 535 nm (green) in HepG2 cells (AID 720675)
[6] = qHTS assay to test for compound auto fluorescence at 460 nm (blue) in HEK293 cells (AID 720678)
In short: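 Intrinsic compound fluorescence is recorded in live HEK293 cultures after overnight incubation at 37C, 5% CO2, using excitation 405 nm and emission 460 nm. Values are referenced to triamterene.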

[7] = qHTS assay to test for compound auto fluorescence at 590 nm (red) in HEK293 cells (AID 720679)
In short: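 Red autofluorescence, HEK293 cells: 2,000 cells/well; attach 4-5 hr 37C; add 23 nL cpd or DMSO; incubate o/n 37C 5% CO2; read Ex540/Em590; Rose Bengal sodium reference.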

[8] = qHTS assay to test for compound auto fluorescence at 535 nm (green) in HEK293 cells (AID 720680)
[9] = qHTS assay to test for compound auto fluorescence at 460 nm (blue) in HEK293 cell free culture (AID 720681)
In short: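 Test compounds were pinned into cell-free culture medium (DMEM with 10% FBS) and fluorescence was read directly at Ex/Em 405/460 nm. Signals were expressed as fluorescence equivalents of triamterene, with DMSO vehicle as control.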

[10] = qHTS assay to test for compound auto fluorescence at 535 nm (green) in HEK293 cell free culture (AID 720682)
In short: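 Measurement is a direct plate read of green fluorescence (485 nm in, 535 nm out) after compound addition to serum-supplemented DMEM lacking cells, with fluorescein used to express intensities.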

[11] = qHTS assay to test for compound auto fluorescence at 590 nm (red) in HEK293 cell free culture (AID 720683)
In short: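 Tox21 10K library compounds were pinned into cell-free DMEM with 10% FBS and fluorescence was read at excitation 540 nm. Activity is expressed as Rose Bengal sodium equivalency.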

[12] = qHTS assay to test for compound auto fluorescence at 590 nm (red) in HepG2 cell free culture (AID 720684)
In short: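 Ex 540 / Em 590 nm read of compound in cell-free MEM (10% FBS). Rose Bengal sodium reference.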

[13] = qHTS assay to test for compound auto fluorescence at 460 nm (blue) in HepG2 cell free culture (AID 720685)
In short: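 Cell-free plates of MEM plus 10% FBS received 23 nL compound or DMSO vehicle; blue-channel (405/460 nm) intensity scored against triamterene as reference fluorophore.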

[14] = qHTS assay to test for compound auto fluorescence at 535 nm (green) in HepG2 cell free culture (AID 720686)
[15] = qHTS assay to test for compound auto fluorescence at 460 nm (blue) in HepG2 cells (AID 720687)
In short: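 Cells (2,000/well in MEM with 10% FBS) attached overnight at 37 C, then were exposed to compound or DMSO for 1 hr at 37 C, 5% CO2. Fluorescence read at Ex/Em 405/460 nm, expressed as triamterene-equivalent signal.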

[16] = target: Glucocorticoid receptor (Homo sapiens) (UniProt P04150); test: qHTS assay to identify small molecule agonists of the glucocorticoid receptor (GR) signaling pathway (AID 720691; active = well fitted activation curve with a large enough effect in the signal ratio in the repeat runs, not every such curve was filed as active; the % refers to the signal ratio)
In short: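 Cells: GR-bla HeLa, endogenous GR with stably integrated GRE-beta-lactamase reporter. Treatment 18 h, 37 C, compounds delivered in DMSO. Detection via LiveBLAzer B/G FRET substrate, 2 h RT, fluorescence intensity.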

[17] = target: Glucocorticoid receptor (Homo sapiens) (UniProt P04150); test: qHTS assay to identify small molecule antagonists of the glucocorticoid receptor (GR) signaling pathway (AID 720692; active = well fitted inhibition curve with a large enough effect in the signal ratio in the repeat runs, not every such curve was filed as active; the % refers to the signal ratio)
In short: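 Quantitative HTS in antagonist format: HeLa cells expressing endogenous GR and a stably integrated GRE-bla reporter, stimulated with 5 nM dexamethasone (final) alongside test compounds for 18 h.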

[18] = qHTS assay to test for compound auto fluorescence at 590 nm (red) in HepG2 cells (AID 720674)
In short: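 Rose Bengal sodium served as the red fluorophore standard. HepG2 monolayers (overnight attachment, MEM with 10% FBS) were exposed to test compounds for 1 hr at 37 C and read at Ex 540/Em 590 nm.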

[19] = qHTS assay for small molecule disruptors of the mitochondrial membrane potential (AID 720635)
In short: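 HepG2 cells (2,000/well) attached overnight at 37C, then took compound for 1 hr at 37C, 5% CO2. Mito-MPS dye was added for 30 min; fluorescence was read at 490/535 nm (monomers) and 540/590 nm (aggregates).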
% is set by controls: 0 for no effect and ±100 for the full control effect.

Chain of Glucocorticoid receptor (Homo sapiens) (P04150 whole entry, looked up): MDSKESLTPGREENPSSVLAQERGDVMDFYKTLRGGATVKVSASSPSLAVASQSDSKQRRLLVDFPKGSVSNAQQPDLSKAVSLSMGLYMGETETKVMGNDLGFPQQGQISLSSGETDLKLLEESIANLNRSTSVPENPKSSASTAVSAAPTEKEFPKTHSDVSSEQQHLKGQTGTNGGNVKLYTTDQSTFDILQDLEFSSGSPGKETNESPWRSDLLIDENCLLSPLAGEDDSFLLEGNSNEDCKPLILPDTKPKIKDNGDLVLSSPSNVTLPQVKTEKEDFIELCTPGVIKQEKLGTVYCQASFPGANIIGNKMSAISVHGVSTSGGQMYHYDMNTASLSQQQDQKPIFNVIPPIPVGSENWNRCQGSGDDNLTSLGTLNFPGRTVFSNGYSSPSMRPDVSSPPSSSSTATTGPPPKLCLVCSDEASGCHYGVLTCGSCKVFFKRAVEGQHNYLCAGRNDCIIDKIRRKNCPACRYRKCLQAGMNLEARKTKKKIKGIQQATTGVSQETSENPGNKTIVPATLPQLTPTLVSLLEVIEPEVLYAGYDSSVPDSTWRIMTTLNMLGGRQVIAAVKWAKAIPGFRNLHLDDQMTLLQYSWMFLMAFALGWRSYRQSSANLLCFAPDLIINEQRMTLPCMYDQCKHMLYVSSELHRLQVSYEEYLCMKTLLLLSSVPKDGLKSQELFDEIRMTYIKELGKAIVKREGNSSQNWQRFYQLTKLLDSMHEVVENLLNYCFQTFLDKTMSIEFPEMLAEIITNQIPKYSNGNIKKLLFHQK

CCC(=O)OCCOc1ccccc1
inactive: Potency [1] | outcome [2] | outcome [3] | outcome [4] | outcome [5] | outcome [6] | outcome [7] | outcome [8] | outcome [9] | outcome [10] | outcome [11] | outcome [12] | outcome [13] | outcome [14] | outcome [15]

BrCCOc1ccccc1
inactive: Potency [1] | outcome [2] | outcome [3] | outcome [4] | outcome [5] | outcome [6] | outcome [7] | outcome [8] | outcome [9] | outcome [10] | outcome [11] | outcome [12] | outcome [13] | outcome [14] | outcome [15] | Potency [16] | outcome [17]

CCOC(=O)c1ccc(N(C)C)cc1
inactive: outcome [2] | outcome [3] | outcome [4] | outcome [18] | outcome [5] | outcome [6] | outcome [7] | outcome [8] | outcome [9] | outcome [10] | outcome [11] | outcome [12] | outcome [13] | outcome [14] | outcome [15] | Potency [16] | outcome [17]

COc1cc(NS(=O)(=O)c2ccc(N)cc2)ncn1
inactive: Potency [1] | outcome [2] | outcome [3] | outcome [4] | fluorescence, relative to Rose Bengal [18] -0.434% [at 18.6 µM] | fluorescence, % of fluorescein control [5] 0.0032% [at 18.6 µM] | fluorescence, % of triamterene [6] -0.148% [at 18.6 µM] | fluorescence, % of fluorescent control [7] 0.185% [at 18.6 µM] | fluorescence, % of fluorescein [8] 0.0387% [at 18.6 µM] | fluorescence, % of fluorescent control [9] 0.0083% [at 18.6 µM] | activity change [10] 0.0071% [at 18.6 µM] | fluorescence, % of fluorescent control [11] -0.0018% [at 18.6 µM] | fluorescence, % of Rose Bengal [12] 0.116% [at 18.6 µM] | fluorescence, % of fluorescent control [13] 0.0187% [at 18.6 µM] | fluorescence, % of fluorescein control [14] 0.0114% [at 18.6 µM] | fluorescence, % of fluorescent control [15] -0.0071% [at 18.6 µM] | Potency [16] | outcome [17]

O=C(O)/C=C(\CC(=O)O)C(=O)O
inactive: outcome [2] | outcome [3] | outcome [4] | Potency [19] | outcome [18] | outcome [5] | outcome [6] | outcome [7] | outcome [8] | outcome [9] | outcome [10] | outcome [11] | outcome [12] | outcome [13] | outcome [14] | outcome [15]

C=CCCCCCCCCOC(C)=O
inactive: outcome [2] | outcome [3] | outcome [4] | Potency [19] | outcome [18] | outcome [5] | outcome [6] | outcome [7] | outcome [8] | outcome [9] | outcome [10] | outcome [11] | outcome [12] | outcome [13] | outcome [14] | outcome [15] | Potency [16]

CC1(C)S[C@@H]2[C@H](NC(=O)Cc3ccccc3)C(=O)N2[C@H]1C(=O)O (tested in a mixture with another compound)
inactive: Potency [1] | outcome [2] | outcome [3] | outcome [4] | outcome [18] | outcome [5] | outcome [6] | outcome [7] | outcome [8] | outcome [9] | outcome [10] | outcome [11] | outcome [12] | outcome [13] | outcome [14] | outcome [15] | Potency [16]

CC/C=C\CCCCCCCCCCOC(C)=O
inactive: Potency [1] | outcome [3] | outcome [4] | Potency [19] | outcome [18] | outcome [5] | outcome [6] | outcome [8] | outcome [9] | outcome [10] | outcome [11] | outcome [12] | outcome [13] | outcome [14] | outcome [15] | Potency [16] | outcome [17]

Cc1ccccc1OCC(=O)O
inactive: Potency [1] | outcome [2] | outcome [3] | outcome [4] | outcome [18] | outcome [5] | outcome [6] | outcome [8] | outcome [9] | outcome [10] | outcome [11] | outcome [12] | outcome [13] | outcome [14] | outcome [15] | Potency [16] | outcome [17]

CCCCN1C(=O)c2ccccc2C1=O
inactive: Potency [1] | outcome [2] | outcome [3] | outcome [4] | outcome [18] | outcome [5] | outcome [6] | outcome [7] | outcome [8] | outcome [9] | outcome [10] | outcome [11] | outcome [13] | outcome [14] | outcome [15] | Potency [16] | outcome [17]

CC[C@@]1(c2ccccc2)NC(=O)N(C)C1=O
inactive: Potency [1] | outcome [2] | outcome [3] | outcome [4] | outcome [5] | outcome [6] | outcome [7] | outcome [8] | outcome [9] | outcome [10] | outcome [11] | outcome [13] | outcome [14] | outcome [15]

O=C(CCBr)N1CCN(C(=O)CCBr)CC1
inactive: Potency [1] | outcome [2] | outcome [3] | outcome [4] | outcome [5] | outcome [6] | outcome [7] | outcome [8] | outcome [9] | outcome [10] | outcome [11] | outcome [13] | outcome [14] | outcome [15] | Potency [16] | outcome [17]

C=CCON/C(CCC)=C1\C(=O)CC(C)(C)C(C(=O)OC)=C1O
inactive: Potency [1] | outcome [2] | outcome [3] | outcome [4] | outcome [18] | outcome [5] | outcome [6] | outcome [7] | outcome [8] | outcome [9] | outcome [10] | outcome [11] | outcome [12] | outcome [13] | outcome [14] | outcome [15] | Potency [16] | outcome [17]

C[Si](C)(C)O[Si](O)(O)O
inactive: Potency [1] | outcome [2] | outcome [3] | outcome [4] | outcome [5] | outcome [6] | outcome [7] | outcome [8] | outcome [9] | outcome [10] | outcome [11] | outcome [12] | outcome [13] | outcome [14] | outcome [15] | Potency [16] | outcome [17]

CN(C)c1ccncc1
inactive: outcome [2] | outcome [4] | Potency [19] | outcome [18] | outcome [5] | outcome [6] | outcome [7] | outcome [8] | outcome [9] | outcome [10] | outcome [11] | outcome [12] | outcome [13] | outcome [14] | outcome [15]

CC(CC(=O)Cl)CC(C)(C)C (centres undefined)
inactive: outcome [2] | outcome [3] | outcome [4] | Potency [19] | outcome [18] | outcome [5] | outcome [6] | outcome [7] | outcome [8] | outcome [9] | outcome [10] | outcome [11] | outcome [12] | outcome [13] | outcome [14] | outcome [15]
